Sampled rows, rich in hits. Any-hit rate of the full collection: about 2%.
Jurkat NFkB inh: inhibitors of induced NF-kB luciferase reporter, primary screen, TCR NF-kB activation inhibitor project, cell-based, luminescence, uHTS | actives 0.53% (n = 330,000) | inhibition, % at 4 µM | AID 435003, 2010 | Jurkat, PMA/ionomycin-induced NF-kB luciferase reporter; in the data active = inhibition above about 50%
GalR3 antagonist: GalR3 antagonists in HEK293 cells, primary screen, cell-based, fluorescence readout; HEK293 GalR3-CNG cAMP membrane potential fluorescence; galR3 body fused to GalR1 C-terminus; inhibition, % at 3 µM; actives 0.44% (n = 360,000);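 active = inhibition above the screen-wide average plus 3 SD, cut at about 13% in these data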;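 note: forskolin and galanin both at EC90 stimulate the cells; cAMP rise reported by CNG channel membrane potential dye signal; 0% = forskolin plus galanin with DMSO and 100% = forskolin alone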
697 NFkB inh: inhibitors of PMA/ionomycin-induced NF-kB reporter, 697 cells, primary screen, B-cell NF-kB inhibitor project, cell-based, luminescence, uHTS. 697 B-cell NF-kB luciferase reporter, 16 h. inhibition, % at 4 µM. actives 0.33% (n = 330,000); in the data active = inhibition above about 35%
COUP-TFII inh: NR2F2 transcriptional activity inhibitors, primary screen, cell-based, luciferase reporter, HEK293T, luminescence; COUP transcription factor 2 (Homo sapiens), P24468; HEK293T NGFI-A luciferase reporter; inhibition, % at 8.6 µM; actives 0.7% (n = 370,000); AID 686940, 2013;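 active = inhibition above a per-plate cutoff, mean inhibition of test wells between control levels plus 3 SD, cut at about 38% in these data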;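 note: cells cotransfected with COUP-TFII expression vector driving the NGFI-A reporter; 0% = median of COUP-TF2 test wells and 100% = reporter-only cells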
Target sequence (P24468 whole entry, looked up): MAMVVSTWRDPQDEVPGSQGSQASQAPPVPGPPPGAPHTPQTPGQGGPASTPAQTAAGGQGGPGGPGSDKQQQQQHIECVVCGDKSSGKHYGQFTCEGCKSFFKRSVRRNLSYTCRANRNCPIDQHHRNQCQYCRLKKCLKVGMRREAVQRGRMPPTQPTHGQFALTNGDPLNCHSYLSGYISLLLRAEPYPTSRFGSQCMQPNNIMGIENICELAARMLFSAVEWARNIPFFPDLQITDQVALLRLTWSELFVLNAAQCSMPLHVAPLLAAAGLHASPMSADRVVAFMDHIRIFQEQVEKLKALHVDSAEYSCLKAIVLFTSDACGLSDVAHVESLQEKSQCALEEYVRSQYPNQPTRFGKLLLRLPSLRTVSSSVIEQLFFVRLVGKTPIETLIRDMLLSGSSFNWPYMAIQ
Gli-Sufu block: Gli-Sufu pathway antagonists, primary screen, luciferase luminescence, Sufu-KO-LIGHT cells, uHTS. actives 0.74% (n = 340,000). Sufu-KO-LIGHT fibroblasts, Gli luciferase reporter luminescence. inhibition, % at 5 µM;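 active = inhibition above about 55%, limit read from the data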;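 note: 0% = DMSO-treated cells and 100% = wells with medium but no cells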
* marks the source's active call; other numbers are inactive results; / = not tested or not shown.

SMILES	Jurkat NFkB inh	GalR3 antagonist	697 NFkB inh	COUP-TFII inh	Gli-Sufu block
COC1=C(C)C(=O)C2=C(C1=O)C1C3CC4=C(C(=O)C(OC)=C(C)C4=O)C(CNC(=O)C(C)=O)N3C(C#N)C(C2)N1C (stereo not given)	/	-7	/	52*	81*
CC(=NNC(=S)Nc1cccc(Cl)c1)c1ccccn1	/	-3	/	8	57*
CC(C)CCCCCCCCCCCCC(=O)NCC(=O)NC1C(O)C(O)C(Nc2ncnc3nc[nH]c23)OC1C(O)CO (stereo not given)	/	/	/	/	85*
COc1cccc2c1C(=O)c1c(O)c3c(c(O)c1C2=O)CC(O)(C(C)=O)CC3OC1CC(O)C(O)C(C)O1 (stereo not given)	/	-8	/	-89	55*
CCN1CCN(CCC(=O)Nc2ccc(Br)cc2)CC1	-5	-7	1	-8	6
CCCC1CCC2(CC1)CCC2OC(=S)NCCc1ccc(Cl)cc1 (stereo not given)	/	/	/	15	/
COC[C@@H]1CCCN1c1cccc2c1S(=O)(=O)N(C1CC1)CCCO2	/	/	/	-3	/
COc1cc(OC)cc(C(=O)NCC(=O)N2CCN(c3ccc(O)cc3)CC2)c1	27	-3	-9	1	58*
Cc1cccc(Cn2cc(CN3CC(N4CCN(CCOC(=O)c5cc6ccccc6o5)CC4)CS3(=O)=O)nn2)c1 (stereo not given)	/	/	/	8	/
CCCc1cc(=O)oc2c3c(cc(OCC(=O)NCc4ccccn4)c12)OC(C)(C)CC3	3	16*	11	-19	11
COc1ccccc1-c1nnc(SCC#CCOC(=O)c2ccc(F)cc2)o1	/	/	/	2	/
O=C(O)c1ccc(N/N=C/c2ccc(OC(=O)c3cccc(Cl)c3)cc2)cc1	44	-3	34	-18	61*
CCc1cc2c(COC(=O)c3cc(S(=O)(=O)N4CCOCC4)ccc3F)cc(=O)oc2cc1O	2	19*	8	17	9
COc1cccc(/C=N/NC(=O)c2c(C)nc3ccc(Cl)cn23)c1O	22	-5	21	-20	84*
COC(=O)c1cc(C)nc2c1C(=O)C(=O)C=C2N1CCOCC1	33	-14	-54	42*	10
COC(=O)[C@@]12CCCCC3=C1N(CCC3)C(=O)[C@H]2CC(=O)N1CCN(C(=O)C2CC2)CC1	/	/	/	5	/
N=C1S/C(=C\c2ccc(-c3cccc(Cl)c3)o2)C(=O)N1c1nccs1	/	1	/	-5	88*
Nn1c(SCC(=O)Nc2nccs2)nnc1-c1cc(-c2ccccc2)n[nH]1	/	/	/	-10	/
Cc1ccc(C)c(OCC(=O)NNC(=O)c2ccc(NC(=O)C3CC3)cc2)c1	-12	0	20	-3	22
CCOC(=O)CC[C@@H]1CC[C@]2(CCCN(C(=O)c3ccno3)C2)O1	/	/	/	-3	/
Cc1nc(N2CCN(C(=O)C3CC3)CC2)c2c3c(sc2n1)CC(C)CC3 (stereo not given)	/	/	/	17	/
COc1ccc2cc(-c3cccc4[nH]cc(C)c34)ccc2c1	/	/	/	-15	/
CC(=O)C1=C(C)NC(SCC(=O)c2cc(Cl)ccc2Cl)=C(C#N)C1c1ccco1 (stereo not given)	12	-4	-21	3	69*
CC1CCN(C2=NC(=O)N(c3ccc(Br)cc3)C(=O)C2)CC1	/	/	/	-28	/
COCCNC(=S)N(C)[C@H]1C[C@H]2c3[nH]c4c(-c5cccc(C)c5)cccc4c3CCN2C[C@H]1[C@H](C)O	/	/	/	-13	/
SMILES	Jurkat NFkB inh	GalR3 antagonist	697 NFkB inh	COUP-TFII inh	Gli-Sufu block
COc1cc(OC)c2c(-c3cccc(-c4ccc(CO)cc4)c3)cc(=O)oc2c1	/	/	-142	/	70*
Cc1cc(NC(c2ccc(Cl)cc2)c2ccc3cccnc3c2O)no1 (stereo not given)	33	-1	-32	7	67*
Cc1ccc(-c2nc(CSCC(=O)N3CCN(c4ccccn4)CC3)c(C)o2)cc1	-2	9	-25	47*	25
CC(C)(N[C@@H](Cc1c[nH]c2ccccc12)C(=O)NCCc1c[nH]c2ccccc12)C(=O)NC1CCCCC1	/	/	/	16	/
Cc1ccc(Cc2c(-c3ccco3)nc3c(C)cc(Br)cn23)cc1	/	34*	/	7	/
Cc1sc2ncnc(N3CCC(C(=O)Nc4ccc(Cl)c(Cl)c4)CC3)c2c1C	15	-4	19	0	49
O=S(=O)(Nc1cc(Sc2cccc3cccnc23)c(O)c2ccccc12)c1ccc(F)cc1	/	-5	/	17	96*
COc1ccc(-c2c[n+]3c(n2-c2ccccc2)SCC3)cc1OC	14	-3	8	-2	-3
COc1ccc(C(=O)Nc2ccc(S(=O)(=O)N3CCOCC3)cc2)cc1	-14	-4	-2	1	-2
CCN(CC)C(=O)CC[C@H]1CC[C@]2(CCCN(c3ccccc3)C2)O1	/	/	/	4	/
COCc1cccc(-c2cc(C(=O)OC)c3n(c2=O)CCC3)c1	/	/	/	-5	/
Cc1ccc(/C=N/Nc2ccnc3cc(Cl)ccc23)c(C)c1	17	-6	-21	6	60*
Cc1ccnc(NC(c2ccccc2)c2ccc3cccnc3c2O)c1 (stereo not given)	/	-1	/	12	-7
CCOC(=O)c1sc(NC(C)=O)cc1C	-8	-4	5	-9	-5
COc1ccc(-c2cnc3c(NC=O)cc(-c4ccccc4OC)cn23)cc1OC	/	34*	/	-109	/
O=C(NCC1CCN(Cc2ccccc2F)CC1)C1CCCN(c2ncnc3c2nc2n3CCCCC2)C1 (stereo not given)	1	15*	-35	16	21
CCN(CC(=O)NCc1ccc(Cl)cc1)C(=O)Cc1ccc(OC)cc1	23	-4	2	5	-24
CC(C)(C)c1ccc(Cn2c(=N)n(CC(O)c3ccco3)c3ccccc32)cc1 (stereo not given)	18	/	-13	/	65*
CCn1c(SCC(=O)Nc2nc(-c3ccc(C)cc3)cs2)nnc1-c1ccccc1O	-8	-1	-57	48*	3
CCC[C@@H](CN1CCC[C@H]1CN1C(N)=NC[C@@H]1Cc1ccccc1)N1C[C@@H]([C@H](C)CC)N(CCCC2CCCC2)C1=N	0	/	-10	/	61*
O=C(c1ccc(F)cc1Cl)N(Cc1ccccn1)CC1CCCO1 (stereo not given)	/	/	/	9	/
COc1ccc(-c2cc(C(F)(F)F)nc(S(=O)(=O)CCCC(=O)Nc3cccnc3Cl)n2)cc1OC	/	17*	/	-40	-4
CCCCCCCCCCCCCCCCn1cc[n+](CC(C)=O)c1	/	/	/	/	73*
COC(=O)C(=Cc1ccc(OCc2ccc([N+](=O)[O-])cc2)c(OC)c1)C(=O)OC	-93	3	29	-17	-20
Cc1ccc(N(C(=O)CNC(=O)c2ccco2)C(C(=O)NC2CCCCC2)c2cccnc2)cc1C (stereo not given)	-2	-9	20	-8	13
CCOc1ccc(-c2nnn(CC(=O)NCc3ccco3)n2)cc1	10	-3	22	-12	32

Source: PubChem BioAssay (several laboratories)
